# From the supplement of paper PMC8728848
# This excerpt belongs to a sample that is enriched for the strongest signals.
# B1: RfpC (Mycobacterium tuberculosum), O07747 (protein)
# chain: MHHHHHHSSGRENLYFQGHMASKSAMAAGLVTASMSLSTAVAHAGPSPNWDAVAQCESGGNWAANTGNGKYGGLQFKPATWAAFGGVGNPAAASREQQIAVANRVLAEQGLDAWPTCGAASGLPIALWSKPAQGIKGS
# Key:
# Experiment in all cases: glycan array binding signal (z-score within array); higher = stronger binding
# Conditions in all cases: glycan notation: IUPAC condensed, linker removed
# [1] = target: Fuc(a1-2)Gal(b1-3)GlcNAc(b1-3)Gal(b1-4)Glc
# How it was run: (§1)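 Glycan array data came from 3228 arrays in the Consortium for Functional Glycomics database, and only arrays with an available protein sequence were kept. Glycan names were put into IUPAC-condensed notation, and columns mapping to the same glycan were averaged. The binding signal is a within-array Z-score, averaged across arrays of one protein sequence run at different concentrations or buffers and across linkers. A negative Z-score can be read as non-binding.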
# Fuc(a1-4)GlcNAc = target: Fuc(a1-4)GlcNAc
# How it was run: as §1
# [2] = target: Gal(b1-4)GalNAc(b1-3)[Fuc(a1-2)]Gal(b1-4)GlcNAc
# How it was run: as §1
# Gal(b1-4)Glc = target: Gal(b1-4)Glc
# How it was run: as §1
# Gal(b1-4)Glc6S = target: Gal(b1-4)Glc6S
# How it was run: as §1
# [3] = target: Gal(b1-4)GlcNAc(b1-3)Gal(b1-4)[Fuc(a1-3)]GlcNAc(b1-3)Gal(b1-4)[Fuc(a1-3)]GlcNAc
# How it was run: as §1
# [4] = target: Gal(b1-4)GlcNAc(b1-6)GalNAc
# How it was run: as §1
# Gal4S(b1-4)GlcNAc = target: Gal4S(b1-4)GlcNAc
# How it was run: as §1
# [5] = target: GalNAc(b1-3)Gal(a1-4)Gal(b1-4)GlcNAc
# How it was run: as §1
# GlcNAc(b1-3)Gal = target: GlcNAc(b1-3)Gal
# How it was run: as §1
# Kdn(a2-3)Gal(b1-4)GlcNAc = target: Kdn(a2-3)Gal(b1-4)GlcNAc
# How it was run: as §1
# [6] = target: Man(a1-2)Man(a1-2)Man(a1-3)Man
# How it was run: as §1
# [7] = target: Man(a1-2)Man(a1-3)[Man(a1-2)Man(a1-6)]Man(a1-6)[Man(a1-2)Man(a1-2)Man(a1-3)]Man(b1-4)GlcNAc(b1-4)GlcNAc
# How it was run: as §1
# Man(a1-6)Man = target: Man(a1-6)Man
# How it was run: as §1
# Neu5Ac(a2-3)Gal = target: Neu5Ac(a2-3)Gal
# How it was run: as §1
# [8] = target: Neu5Ac(a2-3)Gal(b1-3)GalNAc(b1-4)[Neu5Ac(a2-3)]Gal(b1-4)Glc
# How it was run: as §1
# [9] = target: Neu5Ac(a2-3)Gal(b1-4)[Fuc(a1-3)]GlcNAc(b1-3)Gal(b1-4)[Fuc(a1-3)]GlcNAc(b1-3)Gal(b1-4)[Fuc(a1-3)]GlcNAc
# How it was run: as §1
# [10] = target: Neu5Ac(a2-3)[Neu5Ac(a2-6)]GalNAc
# How it was run: as §1
# Neu5Ac(a2-6)Gal(b1-4)Glc = target: Neu5Ac(a2-6)Gal(b1-4)Glc
# How it was run: as §1
# [11] = target: Neu5Ac(a2-6)Gal(b1-4)GlcNAc(b1-2)Man(a1-3)[Gal(b1-4)GlcNAc(b1-2)Man(a1-6)]Man(b1-4)GlcNAc(b1-4)GlcNAc
# How it was run: as §1
# Neu5Gc(a2-6)GalNAc = target: Neu5Gc(a2-6)GalNAc
# How it was run: as §1
# [12] = target: Neu5Gc(b2-6)Gal(b1-4)GlcNAc
# How it was run: as §1
binder,measurement,setting,value
B1,glycan array binding signal (z-score),[1],0.546
same,glycan array binding signal (z-score),Fuc(a1-4)GlcNAc,-1.09
same,glycan array binding signal (z-score),[2],3.48
same,glycan array binding signal (z-score),Gal(b1-4)Glc,-0.11
same,glycan array binding signal (z-score),Gal(b1-4)Glc6S,4.01
same,glycan array binding signal (z-score),[3],-0.25
same,glycan array binding signal (z-score),[4],-0.822
same,glycan array binding signal (z-score),Gal4S(b1-4)GlcNAc,0.815
same,glycan array binding signal (z-score),[5],3.74
same,glycan array binding signal (z-score),GlcNAc(b1-3)Gal,-0.187
same,glycan array binding signal (z-score),Kdn(a2-3)Gal(b1-4)GlcNAc,-0.421
same,glycan array binding signal (z-score),[6],2.92
same,glycan array binding signal (z-score),[7],-0.745
same,glycan array binding signal (z-score),Man(a1-6)Man,-0.622
same,glycan array binding signal (z-score),Neu5Ac(a2-3)Gal,0.641
same,glycan array binding signal (z-score),[8],-0.923
same,glycan array binding signal (z-score),[9],-0.798
same,glycan array binding signal (z-score),[10],0.475
same,glycan array binding signal (z-score),Neu5Ac(a2-6)Gal(b1-4)Glc,0.057
same,glycan array binding signal (z-score),[11],-0.731
same,glycan array binding signal (z-score),Neu5Gc(a2-6)GalNAc,1.8
same,glycan array binding signal (z-score),[12],3.14
